Data taken from PubChem BioAssay (NCI).
About 79,000 compounds went through this panel and 15% of them were active in at least one assay; those are over-represented in the sample as a whole. A number with no mark means an inactive call. Calls of active or inactive are those of the source. Rule as the data show it: active = growth inhibition above about 70%; inactive = the rest.

Columns and labels:
[1] = NCI Yeast Anticancer Drug Screen. Data for the rad50 strain (AID 155);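 also: 0% = growth of vehicle-only cultures of the same strain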; details: S. cerevisiae rad50 strain growth inhibition, hits give high values
Summary of the method: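 A DNA repair-deficient yeast mutant serves as the test organism; compound-induced growth inhibition is calculated against vehicle-treated cells.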

[2] = NCI Yeast Anticancer Drug Screen. Data for the mec2-1 strain (AID 157); details: S. cerevisiae mec2-1 strain, hits give high values
Summary of the method: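 Strain: mec2-1 (DNA repair/cell cycle alteration). Compound exposure, then growth measured; inhibition expressed relative to vehicle.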

[3] = NCI Yeast Anticancer Drug Screen. Data for the sgs1 mgt1 strain (AID 161);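 also: 0% = growth of cultures given vehicle only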; details: S. cerevisiae sgs1 mgt1 strain, hits give high values
Summary of the method: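 Mutant yeast exposed to compound; growth scored against vehicle-only wells.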

[4] = NCI Yeast Anticancer Drug Screen. Data for the cln2 rad14 strain (AID 165);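 also: 0% = growth equal to vehicle treated cultures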; details: S. cerevisiae cln2 rad14 strain, hits give high values
Summary of the method: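 Compounds are applied to the cln2 rad14 yeast strain, and growth is then compared with that of vehicle-treated cultures to give inhibition.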

[5] = NCI Yeast Anticancer Drug Screen. Data for the bub3 strain (AID 167); details: S. cerevisiae bub3 mutant strain, hits give high values
Summary of the method: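 Inhibition values come from growth of compound-treated mutant yeast normalised to vehicle-treated controls.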

[6] = NCI Yeast Anticancer Drug Screen. Data for the mlh1 rad18 strain (AID 175); details: S. cerevisiae mlh1 rad18 strain growth inhibition, hits give high values
Summary of the method: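 Read-out is yeast growth inhibition, calculated against vehicle-only controls. The compound was applied to a strain engineered with DNA damage repair alterations.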

[7] = at 5.0 µM (retest, dose inferred, filed as 0.5)
[8] = at 50.0 µM (retest, dose inferred, filed as 5.0)

| Structure (SMILES) | growth inhibition [1, 7] | growth inhibition [1, 8] | growth inhibition ([1]; at 50.0 µM) | growth inhibition [2, 7] | growth inhibition [2, 8] | growth inhibition ([2]; at 50.0 µM) | growth inhibition [3, 7] | growth inhibition [3, 8] | growth inhibition ([3]; at 50.0 µM) | growth inhibition [4, 7] | growth inhibition [4, 8] | growth inhibition ([4]; at 50.0 µM) | growth inhibition [5, 7] | growth inhibition [5, 8] | growth inhibition ([5]; at 50.0 µM) | growth inhibition [6, 7] | growth inhibition [6, 8] | growth inhibition ([6]; at 50.0 µM) |
| --- | --- | --- | --- | --- | --- | --- | --- | --- | --- | --- | --- | --- | --- | --- | --- | --- | --- | --- |
| COC(=O)c1ccc(NCc2c(O)ccc(O)c2Br)cc1Cl | 21% | 99% (active) | 89.5% (active) | 14% | 99% (active) | 92.2% (active) | 21% | 99% (active) | 89.1% (active) | 25% | 99% (active) | 90.2% (active) | 22% | 99% (active) | 91.8% (active) | 25% | 98% (active) | 91.7% (active) |
| COC(=O)C1(C)CC2C(C)(CCC3(C)C4=CC=C5C(=CC(=O)C(O)=C5C)C4(C)CCC23C)CC1O (configuration not stated) | 44% | 98% (active) | 85.8% (active) | 44% | 98% (active) | 87.9% (active) | 48% | 98% (active) | 90.3% (active) | 51% | 97% (active) | 88% (active) | 75% (active) | 98% (active) | 87.3% (active) | 50% | 96% (active) | 85.8% (active) |
| CC(C)=NOCCOC(=O)C(c1ccccc1)c1ccccc1 | -4% | 3% | 80.7% (active) | -5% | 2% | 75% (active) | -8% | -2% | 92% (active) | 0% | 18% | 39.6% | 7% | 25% | 96.6% (active) | -6% | 0% | 89% (active) |
| COC(=O)C1(COCc2ccccc2)CCCC2OC21 (configuration not stated) | 16% | -2% | 2.95% | 6% | -4% | -5.2% | -31% | -2% | 10.4% | 19% | 43% | -2.55% | 5% | 79% (active) | 2.45% | 9% | 10% | 6.5% |
| CN1CCN(CCCCN2c3ccccc3Sc3ccc(C(=O)c4ccccc4)cc32)CC1 | 25% | 27% | 75.6% (active) | 26% | 34% | 22.8% | 27% | 2% | 87.2% (active) | 30% | 18% | -9.8% | 36% | 25% | 22% | 32% | 37% | 60.2% |
| O=C(c1ccccc1)C(c1ccccc1)C1(O)C(=O)Nc2c(Cl)cc(Cl)cc21 (configuration not stated) | 13% | 13% | 92.8% (active) | -6% | -6% | 93.3% (active) | -18% | -18% | 92% (active) | -6% | -6% | 87% (active) | -5% | -5% | 93.2% (active) | 0% | 0% | 92.2% (active) |
| Cc1cccc(C)c1N=Nc1c(C)nc(N)nc1-c1ccccc1 | 0% | 88% (active) | 96.8% (active) | 12% | 95% (active) | 96.4% (active) | 5% | 96% (active) | 95.5% (active) | -4% | 90% (active) | 94.3% (active) | -7% | 93% (active) | 96.3% (active) | -4% | 91% (active) | 95.3% (active) |
| O=C(CC(O)(C(F)(F)Cl)C(F)(F)Cl)CC(O)(C(F)(F)Cl)C(F)(F)Cl | 94% (active) | 100% (active) | 99.1% (active) | 97% (active) | 100% (active) | 99.5% (active) | 93% (active) | 99% (active) | 99.5% (active) | 95% (active) | 99% (active) | 99.3% (active) | 91% (active) | 100% (active) | 99.6% (active) | 97% (active) | 100% (active) | 99.2% (active) |
| O=C(O)C1C2CC3CC(C2)CC1C3 (configuration not stated) | 2% | 42% | 20% | 8% | 47% | 5.85% | 7% | 60% | -4.9% | 3% | 21% | -67.8% | 16% | 86% (active) | 75.5% (active) | 0% | 82% (active) | 9.35% |
